{"source": "PubChem BioAssay (NCI)", "note": "Several values for one entry are separate records, joined by “and”; a condition that tells them apart may be missing. Equal values may be shown once. The panel holds about 83,000 compounds, 20% with a hit somewhere; the sample as a whole holds those more often.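 Step 1: grow cells in 96-well plates. Step 2: add test compound at a single concentration. Step 3: incubate 48 h. Step 4: record percent growth.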 Activity calls are given as the source filed them. The calls were made as follows: active = growth percent below 10; inactive = the rest.", "data": [{"test_system": "HL-60(TB) leukemia", "test": "NCI-60 one-dose screen, 48 h (100 = growth as untreated, 0 = no growth, -100 = all killed)", "conditions": "10 µM unless noted", "values": [{"compound": "Nc1nc2c(nnn2Cc2ccc(Cl)c(Cl)c2)c(=O)[nH]1", "growth": "95% (inactive)"}, {"compound": "CCOc1ccc2c(S(=O)(=O)O)cccc2c1[N+](=O)[O-]", "growth": "113% (inactive) and 95.7% (inactive)"}, {"compound": "CC(C)=CCC[C@](C)(O)[C@H]1CC[C@]2(C)[C@@H]1CC[C@@H]1[C@@]3(C)Cc4nccnc4C(C)(C)[C@@H]3CC[C@]12C", "growth": "67.8% (inactive)"}, {"compound": "CCCN1CCN(c2ccc3nc(-c4ccc5nc(-c6ccc(C(F)(F)F)cc6)[nH]c5c4)[nH]c3c2)CC1", "growth": "-40.7% (active)"}, {"compound": "COc1cc2cc(Oc3ccc(NC(=O)c4cccc(C(F)(F)F)c4)cc3)c(C)nc2cc1OC", "growth": "27.8% (inactive)"}, {"compound": "CSc1nnc(-c2cc3c([nH]c4ccccc43)c(-c3cccc(O)c3)n2)n1-c1ccccc1", "growth": "7.59% (active)"}, {"compound": "C/C(=C\\C(=N\\N=C(N)N)c1ccc(Cl)cc1)c1ccc(Cl)cc1", "growth": "-68% (active)"}, {"compound": "O=C1c2cccc3cccc(c23)C(=O)N1CC#Cc1ccc2c3c(cccc13)C(=O)N(CCO)C2=O", "growth": "112% (inactive)"}, {"compound": "CCCCCCc1cc2cc(-c3csc(/C=C/c4ccccc4)n3)c(=O)oc2cc1O", "growth": "-46.8% (active)"}, {"compound": "COc1ccc2c(c1)C(=O)/C(=C/c1cccc(OCC(=O)Nc3nc(C)c(C)s3)c1)O2", "growth": "-79.3% (active)"}, {"compound": "CCC(C)CC(C)C(=O)c1c(O)ccn(OC)c1=O", "note": "(stereo not given)", "growth": "94.6% (inactive)"}, {"compound": "CC(C)(C)c1ccc(O)c(CNC2CCCCC2)c1", "growth": "74.8% (inactive) and 77.1% (inactive)"}, {"compound": "CCNCc1ccncc1", "growth": "95.8% (inactive)"}, {"compound": "Cn1c([N+](=O)[O-])cnc1/C=C1\\Oc2ccc(Cl)cc2C1=O", "growth": "-2.57% (active)"}, {"compound": "O=C1CSC2=NCCN12", "growth": "106% (inactive) and 86.3% (inactive)"}, {"compound": "O=C1Cc2ccccc2C(=O)O1", "growth": "89.1% (inactive)"}, {"compound": "CC(C)(C)C1=CC(=O)C(C(C)(C)C)=CC1=O", "growth": "92.5% (inactive) and 106% (inactive)"}, {"compound": "CC(C)(C)CC(C)(C)c1ccc(OCCO)cc1", "growth": "91.5% (inactive)"}, {"compound": "O=C(OCc1ccc2c(Cl)cc(Cl)c(O)c2n1)n1cncn1", "growth": "17.7% (inactive)"}, {"compound": "CCOc1c(C#N)c2c(N)ncnc2n1C1OC(CO)C(O)C1O", "note": "(stereo not given)", "growth": "2.98% (active)"}, {"compound": "COc1cc(NC(C)CCCNC(C)C)c2ncccc2c1OC", "note": "(stereo not given)", "growth": "10.6% (inactive)"}, {"compound": "Cc1c(C(=O)/C=C/c2csc3ccccc23)[n+](=O)c2ccccc2n1[O-]", "growth": "67.7% (inactive)"}, {"compound": "O=C1NC(c2ccc(F)cc2)N=C2C(c3ccccc3)=NOC12", "note": "(stereo not given)", "growth": "101% (inactive)"}, {"compound": "CCN(CC)C(Cl)=Nc1ccc(Cl)cc1", "growth": "99.3% (inactive)"}, {"compound": "CCNS(=O)(=O)c1ncnc2nc[nH]c12", "growth": "112% (inactive)"}, {"compound": "CC(=O)CC(c1ccc([N+](=O)[O-])cc1)c1c(O)c2ccccc2oc1=O", "note": "(stereo not given)", "growth": "97% (inactive)"}, {"compound": "CCS/C(Nc1ccccc1)=C(\\C#N)C(=O)N/N=C/c1ccc(Cl)cc1Cl", "growth": "-31.4% (active)"}, {"compound": "O=C(OCC1CC2(Cl)C(Cl)=C(Cl)C1(Cl)C2(Cl)Cl)C1C(C(=O)OCC2CC3(Cl)C(Cl)=C(Cl)C2(Cl)C3(Cl)Cl)C2(Cl)C(Cl)=C(Cl)C1(Cl)C2(Cl)Cl", "note": "(stereo not given)", "growth": "89.3% (inactive)"}, {"compound": "CCOc1ccc(C(=O)Cc2ccccc2)cc1", "growth": "97.4% (inactive)"}, {"compound": "O=C(c1ccccc1)c1ccc(-c2ccc(O)cc2)cc1", "growth": "75.1% (inactive)"}, {"compound": "Cc1ccc(/C=C2\\Oc3cc(OCC(=O)c4ccc(Cl)cc4)ccc3C2=O)cc1", "growth": "50.7% (inactive)"}, {"compound": "CCOP(C)(=O)/C(Cc1ccc(OC)c(OC)c1)=N\\O", "note": "(stereo not given)", "growth": "98.1% (inactive)"}, {"compound": "Cc1cc(N(CCCNc2ccnc3cc(Cl)ccc23)Cc2ccco2)nc(N2CCOCC2)n1", "growth": "45.5% (inactive)"}, {"compound": "CC(=O)Oc1ccc(C2(c3ccc(OC(C)=O)cc3)C(=O)Nc3ccccc32)cc1", "growth": "75.5% (inactive) and 119% (inactive)"}, {"compound": "CC(=O)Nc1ccc(Sc2ccc(NC(C)=O)cc2)cc1", "growth": "73.1% (inactive)"}, {"compound": "COc1ccc(-c2ccc3cnc4sc(-c5ccc(OC)cc5)nc4c3n2)cc1", "growth": "95.3% (inactive)"}, {"compound": "O=C(O)c1cn(C2CC2)c2cc(N3CCN(C(=O)N(c4ccccc4)c4nc(-c5ccccc5)cs4)CC3)c(F)cc2c1=O", "growth": "-39.9% (active)"}, {"compound": "O=[N+]([O-])c1ccc(Cl)c(S(=O)(=O)O)c1", "growth": "96.4% (inactive)"}, {"compound": "S=c1[nH]cccc1-c1nnc2n1Nc1nc3ccc(Cl)cc3cc1CS2", "growth": "104% (inactive)"}, {"compound": "COc1cc2cc(COc3nccc(-c4ccc(Cl)cc4)n3)c(=O)[nH]c2cc1OC", "growth": "70.2% (inactive)"}]}]}
